# Results from PubChem BioAssay (EPA / NIEHS).
# Records with an inconclusive call do not appear. Active and inactive are the calls of the source. The calls were made as follows, unless noted: active = hit-call score of the fitted dose curve at least 0.9, where 1 is the maximum; inconclusive = response in the unintended direction; inactive = score below 0.9.
# Experiments:
# [1] = STM_H9_OrnithineISnorm_perc: Stemina devTOX quickPredict H9 human embryonic stem cell (hESC)-based Assay for Ornithine (ORN) Metabolite Biomarker, Normalized (AID 2283712; active = hit-call score of the fitted dose curve at least 0.9, where 1 is the maximum; inactive = score below 0.9;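 also: ornithine released into spent medium during last day measured by mass spectrometry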)
# Method in brief: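 Undifferentiated pluripotent H9 hESCs were exposed to compound for 72h, with media and compound replaced every 24h. Ornithine in final 24-h conditioned media was measured by UPLC-HRMS, normalized to 13C-labeled spike-in standard and to median 0.1% DMSO control.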
# [2] = Tanguay_ZF_120hpf_ActivityScore_legacy: (Legacy) Oregon State University Tanguay Lab 120 Hour Post-fertilization zebrafish Assay Score for Activity (AID 2283742);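 as to AC50: static exposure from 6 hpf until 120 hpf at 28 °C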
# Method in brief: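 Tropical 5D wild-type zebrafish embryos, dechorionated with pronase at 4 hpf, were exposed singly from 6 hpf to 120 hpf statically at 28C in 0.64% DMSO. Malformations and mortality were scored as binary by brightfield, with the activity score combining 18 morphology components.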
# [3] = ACEA_AR_agonist_AUC_viability: ACEA Biosciences xCELLigence Real-Time Cell Analysis on Androgen Receptor Agonism for Viability (AID 2283775);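 as to AC50: viability read 80 hours after compound addition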
# Method in brief: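 Read-out is area under the impedance curve at 80 h post-dose in 22Rv1 cells, with DMSO as baseline and signal loss taken as reduced viability. Compounds ran in duplicate from 100 uM final.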
# [4] = STM_H9_OrnCyssISnorm_ratio: Stemina devTOX quickPredict H9 human embryonic stem cell (hESC)-based Assay for Ornithine (ORN):Cystine (CYSS) Ratio (AID 2283714)
# Method in brief: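 Undifferentiated H9 hESCs were exposed to compound for 72h with media and chemical replaced every 24h. Final 24-h conditioned media were deproteinized and analysed by UPLC-HRMS. ORN and CYSS peak areas were normalized to C13 internal standards and the ratio taken versus 0.1% DMSO.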
# [5] = CEETOX_H295R_MTT_cell_viability: Viability Assessment in the CeeTox HT-H295R MTT Assay (AID 2283718; active = hit-call score of the fitted dose curve at least 0.9, where 1 is the maximum; inactive = score below 0.9;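 as to AC50: curve fitted both ways so AC50 may mark viability loss or gain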)
# Method in brief: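 H295R cells prestimulated 48 h with 10 uM forskolin, then exposed 48 h to test chemical (0.1% DMSO final). Viability by MTT (0.5 mg/ml, 4 h, 37 C), absorbance 570/650 nm; percent change versus DMSO, bidirectional fit.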
# [6] = ACEA_AR_antagonist_AUC_viability: ACEA Biosciences xCELLigence Real-Time Cell Analysis on Androgen Receptor Antagonism for Viability (AID 2283776);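 also: area under impedance growth curve at 80 h after dosing as viability; hits lower the growth signal relative to DMSO meaning cytotoxicity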
# Method in brief: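 22Rv1 human prostate cancer cells were seeded on electrode plates, monitored overnight, then exposed to eight 1:4 dilutions from 100 uM final. Impedance-based growth kinetics at 80 h gave an AUC viability endpoint normalized to DMSO.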
# [7] = target: Luciferin 4-monooxygenase (Photinus pyralis) (UniProt P08659); assay: CCTE_Simmons_QuantiLum_inhib_2: CCTE's Firefly Luciferase Inhibition Assay, Simmons Lab (AID 2283767)
# Sequence of Luciferin 4-monooxygenase (Photinus pyralis) (P08659 whole entry, looked up): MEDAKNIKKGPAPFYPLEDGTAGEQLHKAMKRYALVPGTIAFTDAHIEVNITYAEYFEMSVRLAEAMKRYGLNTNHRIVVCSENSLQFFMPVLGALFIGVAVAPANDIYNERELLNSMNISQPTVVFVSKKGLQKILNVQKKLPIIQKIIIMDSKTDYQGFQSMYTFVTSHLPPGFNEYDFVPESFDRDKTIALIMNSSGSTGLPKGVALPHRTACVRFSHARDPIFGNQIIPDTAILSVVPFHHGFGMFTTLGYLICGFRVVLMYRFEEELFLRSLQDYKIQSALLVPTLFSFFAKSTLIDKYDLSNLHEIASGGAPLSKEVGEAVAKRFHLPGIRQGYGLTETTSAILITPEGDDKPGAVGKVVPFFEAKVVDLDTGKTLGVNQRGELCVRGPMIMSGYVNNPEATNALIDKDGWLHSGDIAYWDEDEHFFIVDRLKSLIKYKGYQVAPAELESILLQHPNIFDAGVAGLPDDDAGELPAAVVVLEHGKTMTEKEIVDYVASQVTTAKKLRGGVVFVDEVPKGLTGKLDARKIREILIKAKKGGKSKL
# Method in brief: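 Recombinant firefly luciferase (5 ng/well, 200 mM potassium phosphate with 1 mg/ml BSA) was exposed to 8 concentrations from 5 nM to 87.5 uM (final, 0.5% DMSO) for 30 min at 37C in the dark. Loss of luminescence versus DMSO was read after injecting D-luciferin/ATP-analogue reagent.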
# [8] = tested on: zebrafish Androgen Receptor (AR), gene 100005148; assay: ATG_zfAR_XSP1: Attagene TRANS-FACTORIAL Multi-Species (XSP1) HepG2 Assay for zebrafish Androgen Receptor (AR) (AID 2283771)
# Method in brief: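 HepG2 cells were transiently transfected with a zebrafish AR-GAL4 reporter system and partially stimulated with 3 nM 6-alpha-fluorotestosterone. Reporter mRNA was measured after 24 h dosing by RT-PCR with capillary electrophoresis, and gain-of-signal was fitted relative to DMSO.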
# [9] = tested on: zebrafish Estrogen Receptor (ESR2B), gene 317733; assay: ATG_zfER2b_XSP1: Attagene TRANS-FACTORIAL Multi-Species (XSP1) HepG2 Assay for zebrafish Estrogen Receptor (ESR2B) (AID 2283773)
# Method in brief: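 HepG2 cells transiently transfected with multiple GAL4-UAS reporter units expressing chimeric zebrafish ER2b-Gal4; 24 h chemical exposure with 3 nM 6-alpha-fluorotestosterone present. Reporter mRNA measured by RT-PCR and capillary electrophoresis; gain of signal fitted versus DMSO.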
structure (smiles),measurement,setting,value
Cn1c(=O)c2[nH]cnc2n(C)c1=O,outcome,[1],inactive
same,outcome,[2],inactive
same,outcome,[3],inactive
CCCCCCCC1CCC(=O)O1 (stereo unspecified),AC50,[2],43.7 µM (active)
NC(=O)N1c2ccccc2C=Cc2ccccc21,outcome,[1],inactive
same,AC50,[4],4.18 µM (active)
same,AC50,[2],0.0251 µM (active)
CCCCCCCCN(C)C,outcome,[5],inactive
same,outcome,[2],inactive
same,outcome,[3],inactive
same,outcome,[6],inactive
c1ccc2cc3ccccc3cc2c1,outcome,[5],inactive
same,outcome,[2],inactive
same,outcome,[7],inactive
same,outcome,[3],inactive
same,outcome,[6],inactive
CC(C)c1nnc2ccc(-c3ocnc3-c3cc(F)ccc3F)cn12,outcome,[5],inactive
same,outcome,[2],inactive
same,AC50,[3],66.8 µM (active)
same,AC50,[6],37.1 µM (active)
CC(C)C(=O)Nc1ccc([N+](=O)[O-])c(C(F)(F)F)c1,AC50,[1],77.1 µM (active)
same,AC50,[4],50 µM (active)
same,outcome,[2],inactive
same,outcome,[8],inactive
same,outcome,[9],inactive
same,AC50,[3],55.2 µM (active)
O=c1[nH]cnc2c1ncn2[C@H]1CC[C@@H](CO)O1,outcome,[1],inactive
same,outcome,[2],inactive
same,outcome,[3],inactive
same,outcome,[6],inactive
CC[C@H](C)C(=O)O[C@H]1C[C@H](O)C=C2C=C[C@H](C)[C@H](CC[C@@H](O)C[C@@H](O)CC(=O)O)[C@H]21,outcome,[1],inactive
same,outcome,[5],inactive
same,outcome,[2],inactive
same,outcome,[3],inactive
same,outcome,[6],inactive
COc1cc2c(c(OC)c1OC)-c1ccc(OC)c(=O)cc1[C@@H](NC(C)=O)CC2,AC50,[1],0.0159 µM (active)
same,AC50,[4],0.0127 µM (active)
same,AC50,[5],0.118 µM (active)
same,AC50,[2],36.4 µM (active)
same,AC50,[3],0.00303 µM (active)
same,AC50,[6],0.00231 µM (active)
COS(C)(=O)=O,AC50,[1],71.4 µM (active)
same,AC50,[4],65.5 µM (active)
same,outcome,[2],inactive
same,outcome,[7],inactive
same,outcome,[6],inactive
OC(Cn1cncn1)(Cn1cncn1)c1ccc(F)cc1F,outcome,[1],inactive
same,outcome,[4],inactive
same,outcome,[2],inactive
same,outcome,[3],inactive
same,outcome,[6],inactive
